# From PubChem
# This is a sample that favours compounds with a hit; in the whole collection about 5.7% have one here.
# ATXN2 expr inh = Primary qHTS for Inhibitors of ATXN expression | 0.72% of 360,000 active | Potency, µM (highest dose often 57 µM), actives largely listed as inhibitors | HEK-293 ATXN2-luciferase reporter, luminescence, 24 h | AID 1745845, 2022; further: nearly all actives have a fitted effect of over 55% in size
#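 ATXN2-luciferase reporter cells (luciferase flanked by upstream and downstream ATXN2 gene portions) were treated 24 h at 37 °C with compounds at up to 57 uM. SteadyGlo luminescence gave expression; GF-AFC fluorescence gave viability.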
# IL-1B inflam inh = qHTS for Inhibitors of Inflammasome Signaling: IL-1-beta AlphaLISA Primary Screen; THP-1 LPS/ATP IL-1B secretion, AlphaLISA, 16 h; hits give low values; 4.7% of 360,000 active; activity change, % at 57.5 µM; AID 743279, 2014; in the data active means activity change below about -50%; inconclusive means mostly about -30% to -49%
#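 THP-1 cells pretreated 1 hr with compounds (up to 57.5 uM final), then stimulated with LPS (250 ng/mL final) plus ATP (1.25 mM final); secreted IL-1B measured by AlphaLISA after 16 hr, decreased signal indicating inhibition.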
# TGFb inhibitor = qHTS for Inhibitors of TGF-b; HepG2 CAGA-GFP TGF-b/SMAD3 reporter, GFP fluorescence, 18 h; TGF-beta stimulated, 500 pg/mL final; AID 588855, 2011; 1.2% of 410,000 active; Potency, µM (top dose mostly 46.1 µM), usual class: inhibitors; further: nearly all actives have a fitted effect of over 65% in size
#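 Using HEPG2 CAGA-GFP reporter cells at 1000 cells/well, we pinned test compounds, stimulated with recombinant TGF-beta (500 pg/mL final) and measured total well GFP after 18 h.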
# HepG2 viability = qHTS for Inhibitors of TGF-b: Cytotox Counterscreen | HepG2 CAGA-GFP viability, ATP luminescence, 18 h | Potency, µM (highest dose often 46.1 µM), hits mostly cytotoxic | 0.76% of 410,000 active | AID 588856, 2011
#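 CellTiter-Glo luminescence gave cytotoxicity after 18 hours at 37 degrees C. The cells were HepG2 CAGA-GFP in 1% FBS DMEM, stimulated with 500 pg/mL TGF-beta after compound addition. %Activity was normalised to no-cell wells (complete cell-killing) and DMSO (no toxicity), and curves were fitted and classified.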
# ATXN viability = Viability Counterscreen for Primary qHTS for Inhibitors of ATXN expression. Potency, µM (series often up to 56.7 µM), actives largely listed as cytotoxic. AID 651635, 2014. 0.49% of 400,000 active. S2 cells (HEK-293 line with an ATXN2-luciferase reporter) viability, CellTiter-Fluor protease fluorescence, 24 h; further: nearly all actives have a fitted effect of over 40% in size
# A number is an active result; 0 = inactive; ? = inconclusive; - = no result shown; ! = not confirmed by another sample. Unless noted, the call rests on the fitted dose curve; in most records, active means well fitted curve in the direction sought with a large enough effect; inconclusive means small, poorly fitted or top-dose-only effect, or another doubt; inactive means no such curve, though single readings can be large; an effect the other way counts as inactive or inconclusive.
SMILES,ATXN2 expr inh,IL-1B inflam inh,TGFb inhibitor,HepG2 viability,ATXN viability
Cc1ccc[n+](CC(=O)Nc2ccc([N+](=O)[O-])cc2)c1,-,-79.8,?,0,?
CCCCC[C@H]1CN(C2CCCCC2)C(=O)[C@@H]1CC(=O)NCc1ccccc1,?,?,11µM,16µM!,-
Cc1cc(C)c2nc(N(Cc3cccnc3)C(=O)c3cccs3)sc2c1,-,-,0,0,-
O=C(c1ccc(F)cc1)N1CCC(C(=O)N(Cc2ccccc2)c2ccccc2)CC1,-,0,0,0,0
Cc1ccc(S(=O)(=O)CC(=O)Nc2nc3c(C)cc(C)cc3s2)cc1,-,-,?,0,-
CCCS(=O)(=O)N1CC(=O)N(c2ccc(C)c(Cl)c2)C(C)(C(=O)NC2CCCCCC2)C1 (centres undefined),-,-,0,0,-
Cc1ccccc1C1(CC(=O)N2CCCCC2C)CC(=O)N(Cc2cccnc2)C1=O (centres undefined),-,-,-,-,0
Cc1ccccc1-c1nc(CN2CCC(C(=O)NCc3ccco3)CC2)c(C)o1,0,-67.1,0,0,0
O=C(N/C(=C\c1ccc([N+](=O)[O-])cc1)C(=O)N1CCCCC1)c1ccccc1,0,0,0,0,0
S=C(NCC1CCCO1)N1CCN(c2nc(-c3ccc(Cl)cc3)cs2)CC1 (centres undefined),?,-68.2,?,0,?
CC(CCc1ccccc1)NC(=O)c1nnc(Cc2ccc(Cl)cc2)o1 (centres undefined),0,-59.0,0,0,0
O=C(/C=C/c1ccc(O)c(O)c1)NC(=O)c1ccccc1O,0,0,0,0,0
C(=Cc1c[nH]c2ccccc12)c1nccc2ccccc12,?,-82,0,0,0
O=C(CSc1nc2c(sc3ccccc32)c(=O)n1CCCN1CCCC1)NCc1ccccc1,?,-100,0,0,?
CC1CCN(C(=O)C(C)Sc2nc(-c3ccccc3)cc(C(F)(F)F)n2)CC1 (centres undefined),0,0,15.8µM!,0,0
Cc1ccc2c(CC(=O)N3CCOc4ccc(CN5CCOCC5)cc4C3)cc(=O)oc2c1,-,-,-,-,0
Cc1ncc2c(c1CNC(=O)CN1CCCC1)CCN(C(=O)c1ccc(F)cc1F)C2,-,-,-,-,0
Nc1ccc2c(c1)C(=O)N(c1cccc3ccccc13)C2=O,0,0,0,0,0
CC(=O)Nc1cccc(NC(=O)CSc2ncc(C(=O)Nc3ccccc3)c(=O)n2C)c1,?,-100,?,0,-
Cc1cc(F)ccc1S(=O)(=O)Nc1ccc2c(c1)CCCN2C(=O)c1cccs1,?,-,15.8µM,0,-
CC(=O)c1cc(Cl)ccc1OC(=O)c1ccco1,0,0,0,0,0
Cc1ccc(NC(=S)N(CCN(C)C)Cc2cc3cccc(C)c3[nH]c2=O)cc1,0,0,0,0,0
CCOc1c(Cl)cc(C(=O)N(Cc2ccc(N(C)C)cc2)Cc2ccco2)cc1Cl,-,-,-,0,-
CCOC(=O)c1c(C)n(C)c2ccc(OCC(O)CNC(CC)CO)cc12 (centres undefined),0,?,0,0,?
Cc1cccc(-n2cc(CN(C)Cc3nccn3C)c(-c3cccc(F)c3)n2)c1,-,-62,0,0,?
SMILES,ATXN2 expr inh,IL-1B inflam inh,TGFb inhibitor,HepG2 viability,ATXN viability
O=C1c2cccc3cccc(c23)C(=O)N1CC1CCN(CC(O)COCc2ccc3c(c2)OCO3)CC1 (centres undefined),0,-81,?,0,?
Cc1cc(S(=O)(=O)Nc2ccc(-c3ccc(N4CCCCC4)nn3)cc2)c(C)cc1Cl,0,-,0,0,?
CC(C)(C)C1=CC(=O)C(N2CCOCC2)=CC1=O,0,0,0,0,0
Cc1cc(C)cc(NC(=O)Cn2c(=O)n(C(C)C)c(=O)c3oc4ccccc4c32)c1,-,-,0,0,-
O=C(CSc1nc2c([nH]c3ccccc32)c(=O)n1-c1cccc(Cl)c1)c1ccccc1,0,-,0,0,0
CC1(C)Cc2c(c(-c3ccco3)nc3sc4c(NCCN5CCOCC5)ncnc4c23)CO1,?,-181,0,0,0
CN1CCN(c2ccc(Cl)cc2NC(=O)/C=C/c2cccc(F)c2)CC1,?,-66,?,0,?
COc1ccc(/C=C2\CN(Cc3ccccc3)C/C(=C\c3ccc(OC)cc3OC)C2=O)c(OC)c1,0,0,0,0,?
O=C(C[C@H]1C[C@H](C(=O)N2CCOCC2)[C@@]2(CCC3CCCC3)c3[nH]c4cc(-c5ccco5)ccc4c3CCN2C1=O)NCC12CC3CC(CC(C3)C1)C2,0,?,?,0,0
Cc1ccc(NC(=S)NCCSc2ccc(Cl)cc2)cc1,0,-91,?,0,0
CC(OC(=O)CCc1nc2ccccc2c(=O)[nH]1)C(=O)Nc1ncc(Cl)cc1Cl (centres undefined),0,-76.7,0,0,0
Cc1ccc(C(C(=O)NC2CCCC2)N(C(=O)Cc2cccs2)c2ccc3c(c2)OCCO3)cc1 (centres undefined),0,-58,0,0,0
